Screening data as filed in PubChem.
Only some compounds are listed: those with a hit (about 4.8% of all), similar ones and a draw of the others.
hgDAF12 agonist: H. glycines DAF-12 receptor agonists, primary screen, cell-based, luminescence, HEK293, GAL4 fusion, UAS-luciferase | Nuclear hormone receptor DAF-12 (Heterodera glycines), GAL4 fusion | HEK293 GAL4-hgDAF12 UAS-luciferase reporter, agonist luminescence; normalized to butyrate control | activation, % at 6.8 µM | 370,000 compounds, 1.8% hits | AID 687014, 2013;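 active = activation above a cutoff set at the mean of all screened compounds plus 3 SD, cut at about 10% in these data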;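 also: 0% = DMSO wells and 100% = sodium butyrate wells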
SMARCA2 activ: SMARCA2 (BRM) function activators, primary screen, cell-based, luminescence, high throughput; MG213 cells, MMTV-luciferase reporter, dexamethasone, overnight; activation, % at 9.1 µM; 370,000 compounds, 1% hits; in the data active = activation above about 7.8%;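 also: 0% = vehicle wells and 100% = reference activator wells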
hcDAF-12 act: H. contortus DAF-12 nuclear receptor activators, primary screen, cell-based, luminescence, HEK293, lit1-tk-luc reporter. activation, % at 6.8 µM. HEK293 hcDAF-12 lit1-tk-luc reporter; 0% DMSO, 100% Δ7-dafachronic acid. AID 652067, 2013. 370,000 compounds, 1.4% hits;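 active = activation above the mean of all tested compounds plus 3 SD, cut at about 5.5% in these data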;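 also: 100% = response to 3 µM Δ7-dafachronic acid high control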
DAX1 inh-1: DAX1 (NR0B1) inhibitors, primary screen, cell-based, HEK293, Gal4-DAX1, luciferase luminescence; Nuclear receptor subfamily 0 group B member 1 (Homo sapiens), P51843; HEK293 Gal4-DAX1 luciferase reporter; inhibition, % at 6.75 µM; 340,000 compounds, 0.99% hits; AID 504766, 2011;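 active = inhibition above the mean over all tested compounds plus 3 SD, cut at about 4.2% in these data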;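 also: 0% = DAX1-transfected cells with DMSO and 100% = empty-vector control cells with DMSO; inhibition shows as a rise in luminescence from relieved DAX1 repression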
Target sequence (P51843 207-470 limits assumed): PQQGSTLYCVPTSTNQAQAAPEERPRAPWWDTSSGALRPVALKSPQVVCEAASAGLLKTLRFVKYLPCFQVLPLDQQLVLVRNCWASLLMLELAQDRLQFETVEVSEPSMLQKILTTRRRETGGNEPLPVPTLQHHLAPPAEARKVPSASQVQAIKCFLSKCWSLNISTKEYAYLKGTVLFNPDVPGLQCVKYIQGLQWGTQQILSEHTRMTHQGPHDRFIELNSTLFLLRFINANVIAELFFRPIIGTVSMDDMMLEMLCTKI
DAX1 inh-2: DAX1 (NR0B1) inhibitors on StAR promoter, primary screen, cell-based, luminescence, SF-1 (NR5A1), full-length DAX-1; HEK293T StAR-luciferase reporter, SF-1/DAX-1 repression relief; inhibition, % at 6.8 µM; 370,000 compounds, 1.1% hits; AID 652010, 2013;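 active = inhibition above the mean over all tested compounds plus 3 SD, cut at about 3.6% in these data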;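 also: 0% = DAX-1 cells with DMSO and 100% = cells lacking DAX-1 with DMSO; higher inhibition means more luminescence from relief of DAX-1 repression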
ssDAF-12 act: S. stercoralis DAF-12 nuclear receptor activators, primary screen, cell-based, luminescence, HEK293, GRIP1 co-expression, lit1-tk-luc | HEK293 ssDAF-12/GRIP1 lit1-tk-luc reporter; % of 3 µM dafachronic acid response | activation, % at 6.8 µM | 370,000 compounds, 1% hits | Nuclear hormone receptor DAF-12 (Strongyloides stercoralis) | AID 652126, 2013;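 active = activation above the mean over all tested compounds plus 3 SD, cut at about 0.9% in these data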;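 also: 0% = DMSO-only wells and 100% = 3 µM delta7-dafachronic acid wells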
SMARCA2 conf: SMARCA2 (BRM) function activators, confirmation, cell-based, luminescence, triplicate; 3,500 compounds, 30% hits; AID 652260, 2013; shares compounds with SMARCA2 activ; MG213 cells, MMTV-luciferase with dexamethasone, overnight; MG213 cells expressing E1A, Rb sequestered; DMSO wells 0%, reference activator 100%; activation, % at 9.1 µM;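 active = activation above its plate's cutoff, the mean activation of tested wells plus 3 SD, cut at about 7.9% in these data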
GAL4-VP16 Luc: GAL4-VP16 luciferase reporter activation, counter-screen for SMARCA2 (BRM) activator project, cell-based, pG5luc, luminescence, high throughput; shares compounds with SMARCA2 activ; HEK293 GAL4-VP16 pG5luc reporter; scaled: DMSO wells 0%, SAHA wells 100%; activation, % at 9.1 µM; 3,500 compounds, 41% hits; AID 686939, 2013;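 active = activation above the solvent-only control well mean plus 3 SD, averaged across control plates, cut at about 5.2% in these data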
The depositor's hits bear a star.

For CN(C)c1ccc(/C=N/NC(=O)c2ccccn2)cc1 the results were hgDAF12 agonist 12*, SMARCA2 activ 8.0*, hcDAF-12 act 5, DAX1 inh-1 1, DAX1 inh-2 3, ssDAF-12 act 1.3*, SMARCA2 conf 6 and GAL4-VP16 Luc 7.5*.
For Cn1c(-c2ccccc2)c(/C=N/NC(=O)c2cccnc2)c2ccccc21 the results were hgDAF12 agonist 6, SMARCA2 activ 12*, hcDAF-12 act 0, DAX1 inh-1 3, DAX1 inh-2 2, ssDAF-12 act -1, SMARCA2 conf 6 and GAL4-VP16 Luc 2.
`Nc1nc(CN2CCN(Cc3ccccc3)CC2)nc(Nc2ccc3c(c2)OCCO3)n1` gave hgDAF12 agonist 5, SMARCA2 activ 9.2*, hcDAF-12 act -2, DAX1 inh-1 0, DAX1 inh-2 2, ssDAF-12 act -1, SMARCA2 conf 26* and GAL4-VP16 Luc 1.
Screening CC[C@H]1OC(=O)[C@H](C)[C@@H](O[C@H]2C[C@@](C)(OC)[C@@H](O)[C@H](C)O2)C(C)[C@@H](O[C@@H]2O[C@H](C)C[C@H](N(C)C)[C@H]2O)[C@](C)(O)C[C@@H](C)CN(C)[C@H](C)[C@@H](O)[C@]1(C)O (some centres not stated) returned hgDAF12 agonist -2, SMARCA2 activ -7, hcDAF-12 act 1, DAX1 inh-2 0 and ssDAF-12 act -1.
COc1ccc(COCC(O)CN2CCc3ccccc3C2)cc1OC (configuration not stated) was read as hgDAF12 agonist 4, SMARCA2 activ 8.8*, hcDAF-12 act 0, DAX1 inh-1 0, DAX1 inh-2 0, ssDAF-12 act -2, SMARCA2 conf -2 and GAL4-VP16 Luc 3.
`CCOc1ccc(/C(O)=C2/C(=O)C(=O)N(CCOCCO)C2c2ccccn2)cc1` (configuration not stated) gave hgDAF12 agonist 3, SMARCA2 activ 8.6*, hcDAF-12 act 2, DAX1 inh-1 1, DAX1 inh-2 0, ssDAF-12 act -1, SMARCA2 conf -1 and GAL4-VP16 Luc 1.
`CC(C)NC(=O)C1CCN(c2cncnc2)CC1` gave hgDAF12 agonist -3, SMARCA2 activ -5, hcDAF-12 act 2, DAX1 inh-2 0 and ssDAF-12 act -1.
`COc1cccc(-c2cc(C(=O)N3CCCCC3C)no2)c1` (configuration not stated) gave hgDAF12 agonist 10, SMARCA2 activ 12*, hcDAF-12 act 2, DAX1 inh-1 3, DAX1 inh-2 3, ssDAF-12 act 0, SMARCA2 conf 6 and GAL4-VP16 Luc 12*.
Screening C=CC[C@@H]1NN2C(=O)[C@@H](C)[C@@H]3c4ccccc4C=NN3[C@@H]2c2ccccc21 returned hgDAF12 agonist -1, SMARCA2 activ -3, hcDAF-12 act -1, DAX1 inh-2 -1 and ssDAF-12 act -1.
Screening COC(=O)[C@]12C[C@H](CC(=O)NCCCCc3ccccc3)C(=O)N(Cc3ccco3)C1=C[C@H](C1CCCC1)O[C@@H]2C returned hgDAF12 agonist -2, SMARCA2 activ -3, hcDAF-12 act -4, DAX1 inh-2 0 and ssDAF-12 act -1.
